This passage reports Potency results from PubChem BioAssay (Tox21).

Structures are written as SMILES. Records with an inconclusive call do not appear. Calls of active or inactive are those of the source. Calls follow the shape of the full dose curve.

The target in assay [1] is Acetylcholinesterase (Homo sapiens) (UniProt P22303). In words: Acetylcholinesterase (AChE) small molecule antagonists: colormetric cell-based qHTS assay (AID 1347395). Also: nearly all actives have a fitted effect of over 30% in size. The settings on record: SH-SY5Y cells AChE activity, colorimetric (Ellman); series mostly up to 115 µM. The method in brief: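 Homogeneous whole-cell format. SH-SY5Y cells seeded overnight, dosed with compound (30 min, 37 C, 5% CO2), then given DTNB/acetylthiocholine cocktail for 90 min at 37 C; colorimetric signal.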
Acetylcholinesterase (Homo sapiens), sequence (P22303 whole entry, looked up): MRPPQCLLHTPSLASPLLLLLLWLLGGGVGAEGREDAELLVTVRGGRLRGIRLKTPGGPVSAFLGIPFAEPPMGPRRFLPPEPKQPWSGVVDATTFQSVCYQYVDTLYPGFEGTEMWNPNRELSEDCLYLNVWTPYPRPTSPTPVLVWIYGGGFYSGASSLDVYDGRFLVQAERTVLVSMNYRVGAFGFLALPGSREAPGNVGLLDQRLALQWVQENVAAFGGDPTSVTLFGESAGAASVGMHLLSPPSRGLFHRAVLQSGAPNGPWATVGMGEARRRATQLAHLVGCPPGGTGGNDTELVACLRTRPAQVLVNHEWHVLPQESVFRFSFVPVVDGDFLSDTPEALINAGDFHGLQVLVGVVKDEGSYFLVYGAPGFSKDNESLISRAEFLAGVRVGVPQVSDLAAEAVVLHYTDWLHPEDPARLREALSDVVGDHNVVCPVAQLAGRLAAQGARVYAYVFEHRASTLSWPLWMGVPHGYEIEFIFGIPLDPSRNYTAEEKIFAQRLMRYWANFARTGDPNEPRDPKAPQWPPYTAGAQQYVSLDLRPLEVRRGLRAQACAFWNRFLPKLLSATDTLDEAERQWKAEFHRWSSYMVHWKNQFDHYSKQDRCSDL
A general note: qHTS replaces the single test concentration by a dilution series.

The target is the same in assay [2]. In words: Acetylcholinesterase (AChE) small molecule antagonists: enzyme-based qHTS assay (AID 1347397). Also: nearly all actives have a fitted effect of over 55% in size. The following applies: Potency: AChE enzyme activity inhibition; outcome: AChE enzyme activity inhibition; series mostly up to 115 µM. In outline: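 rhAChE 50 mU/mL (dispensed) + cpd or DMSO, 30 min RT; add DTNB/acetylthiocholine cocktail, 10 min RT; colorimetric thiocholine readout. qHTS, 1536-well format.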

Assay [3] shares this target. In words: Acetylcholinesterase (AChE) small molecule antagonists: fluorescence cell-based qHTS assay (AID 1347398). Also: nearly all actives have a fitted effect of over 50% in size. The following applies: SH-SY5Y cells; Potency: AChE activity; outcome: AChE activity; series mostly up to 115 µM. In outline:
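Read-out is Thiolite Green fluorescence at Ex/Em = 490/520 nm, formed by reaction with thiocholine released when cellular AChE in SH-SY5Y cells hydrolyzes acetylthiocholine. Compounds were preincubated 30 min at 37 C before substrate.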

For assay [4] the target is unchanged. In words: Acetylcholinesterase (AChE) small molecule antagonists: enzyme-based qHTS assay with human liver microsomes (AID 1347399). Also: nearly all actives have a fitted effect of over 60% in size. The following applies: Potency: qHTS inhibition; outcome: qHTS inhibition; series mostly up to 115 µM. The method in brief:
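Recombinant human AChE (50 mU/mL in the enzyme mix) and human liver microsomes (0.25 mg/mL final) were preincubated with compound and NADPH (0.25 mg/mL final) for 30 min at 37 C. Acetylthiocholine/DTNB was then added; thiocholine was read colorimetrically after 10 min at room temperature.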
Potency is read from the fitted curve at half-maximal effect.

Turning to `CCCC1CCC(=O)CC1`, the Potency entry in assay [1], in assay [2], in assay [3] and in assay [4] was “inactive” each time.

Turning to `O=C(O)C(=O)Cc1c[nH]c2ccccc12`, the Potency entry in assay [1], in assay [2], in assay [3] and in assay [4] was “inactive” throughout.

For the compound `S=P(N1CC1)(N1CC1)N1CC1`, the Potency was 66.7 µM (active) in assay [1], 59.4 µM (active) in assay [2], 33.4 µM (active) in assay [3] and 74.8 µM (active) in assay [4].

Turning to `CCCCCCC1CCC(=O)O1` (configuration not stated), the Potency entry in assay [1], in assay [2], in assay [3] and in assay [4] was “inactive” in each case.

Take `S=c1[nH][nH]c(=S)s1`: the Potency result in assay [1], in assay [2], in assay [3] and in assay [4] was “inactive” each time.

Consider `CN(C)C(=O)Nc1ccccc1`, for which the Potency result in assay [1], in assay [2], in assay [3] and in assay [4] was “inactive” throughout.

Take `CCOC(=O)[C@@](C)(N)Cc1ccc(O)c(O)c1`: the Potency result in assay [1], in assay [2], in assay [3] and in assay [4] was “inactive” each time.

In the case of `C=C(C)C(=O)OCCC[Si](Cl)(Cl)Cl`, the Potency result in assay [1], in assay [2], in assay [3] and in assay [4] was “inactive” throughout.

Regarding `CCCCCc1ccc(Cl)cc1`, the Potency entry in assay [1], in assay [2], in assay [3] and in assay [4] was “inactive” throughout.

Take `CN(C(=O)C(Cl)Cl)c1ccc(OC(=O)c2ccco2)cc1`: the Potency entry in assay [1], in assay [2], in assay [3] and in assay [4] was “inactive” each time.

For the compound `CCC(C)(C)C(=O)O`, the Potency entry in assay [1], in assay [2], in assay [3] and in assay [4] was “inactive” throughout.

In the case of `O=C(NS(=O)(=O)/C=C/c1cccs1)c1ccc(F)cc1Br`, the Potency result in assay [1], in assay [2], in assay [3] and in assay [4] was “inactive” in each case.

For the compound `OC(C#CCN1CCCC1)(c1ccccc1)c1ccccc1`, the Potency entry in assay [1], in assay [2], in assay [3] and in assay [4] was “inactive” in each case.

As to `CC1=NS(=O)(=O)c2cc(Cl)ccc2N1`, the Potency entry in assay [1], in assay [2], in assay [3] and in assay [4] was “inactive” in each case.

As to `CC(C)(C)C1CCC(CC2=C(O)c3ccccc3C(=O)C2=O)CC1` (configuration not stated), the Potency entry in assay [1], in assay [2], in assay [3] and in assay [4] was “inactive” each time.

Consider `O=c1cccccc1O`, for which the Potency result in assay [1], in assay [2], in assay [3] and in assay [4] was “inactive” in each case.

`CCCCCCCCCCCCCCC1CO1` (configuration not stated): the Potency result in assay [1], in assay [2], in assay [3] and in assay [4] was “inactive” throughout.

On to `CC(=O)OC(C)C[N+](C)(C)C` (configuration not stated), for which the Potency entry in assay [1], in assay [2], in assay [3] and in assay [4] was “inactive” throughout.

Take `NC(=O)c1ccccc1C(N)=O`: the Potency entry in assay [1], in assay [2], in assay [3] and in assay [4] was “inactive” in each case.

As for `Cc1cccc(N(C)C(=S)Oc2ccc3c(c2)CCC3)c1`, the Potency result in assay [1], in assay [2], in assay [3] and in assay [4] was “inactive” throughout.

Turning to `C[N+](C)(CCOc1ccccc1)Cc1cccs1`, the Potency entry in assay [1], in assay [2], in assay [3] and in assay [4] was “inactive” each time.

Turning to `CCCCC(=O)O[C@]1(C(=O)CO)[C@H](C)C[C@H]2[C@@H]3CCC4=CC(=O)C=C[C@]4(C)[C@@]3(F)[C@@H](O)C[C@@]21C`, the Potency result in assay [1], in assay [2], in assay [3] and in assay [4] was “inactive” in each case.

As for `CCC(O)C(C)(C)C` (configuration not stated), the Potency entry in assay [1], in assay [2], in assay [3] and in assay [4] was “inactive” in each case.

Take `CN(C)C(C)(C)CO`: the Potency result in assay [1], in assay [2], in assay [3] and in assay [4] was “inactive” throughout.

Consider `CCCCCCCCCCCCCCC[C@H](O)[C@@H](N)CO`, for which the Potency entry in assay [1], in assay [2], in assay [3] and in assay [4] was “inactive” each time.

Turning to `Cc1cccc(Br)c1`, the Potency result in assay [1], in assay [2], in assay [3] and in assay [4] was “inactive” throughout.

Consider `Oc1cccc(Nc2ccccc2)c1`, for which the Potency entry in assay [1], in assay [2], in assay [3] and in assay [4] was “inactive” in each case.

Consider `C1COC1`, for which the Potency result in assay [1], in assay [2], in assay [3] and in assay [4] was “inactive” in each case.

Take `C[C@H](CN1CCCC1)C(=O)c1ccc(C(F)(F)F)cc1`: the Potency entry in assay [1], in assay [2], in assay [3] and in assay [4] was “inactive” in each case.

As for `CC(C)Nc1ccc(NC(C)C)c2c1C(=O)c1ccccc1C2=O`, the Potency entry in assay [1], in assay [2], in assay [3] and in assay [4] was “inactive” throughout.

Consider `CC(C)(C)C(=O)Oc1ccc(S(=O)(=O)Nc2ccccc2C(=O)NCC(=O)O)cc1`, for which the Potency result in assay [1], in assay [2], in assay [3] and in assay [4] was “inactive” each time.

Consider `O=C(/C=C/c1ccccc1)OCCc1ccccc1`, for which the Potency entry in assay [1], in assay [2], in assay [3] and in assay [4] was “inactive” throughout.

Take `Cc1nc(C)nc(N2C[C@@H](C)N(c3ccnc([C@@H](C)O)n3)[C@@H](C)C2)n1`: the Potency result in assay [1], in assay [2], in assay [3] and in assay [4] was “inactive” each time.
